Outcome data for 16 compounds are collected here from PubChem BioAssay (EPA / NIEHS).

Molecules are shown by their SMILES. Activity calls are given as the source filed them. How the source made its calls: active means hit-call score of the fitted dose curve at least 0.9, where 1 is the maximum; inactive means score below 0.9.

Chain of Bile acid receptor (Homo sapiens) (Q96RI1 whole entry, looked up): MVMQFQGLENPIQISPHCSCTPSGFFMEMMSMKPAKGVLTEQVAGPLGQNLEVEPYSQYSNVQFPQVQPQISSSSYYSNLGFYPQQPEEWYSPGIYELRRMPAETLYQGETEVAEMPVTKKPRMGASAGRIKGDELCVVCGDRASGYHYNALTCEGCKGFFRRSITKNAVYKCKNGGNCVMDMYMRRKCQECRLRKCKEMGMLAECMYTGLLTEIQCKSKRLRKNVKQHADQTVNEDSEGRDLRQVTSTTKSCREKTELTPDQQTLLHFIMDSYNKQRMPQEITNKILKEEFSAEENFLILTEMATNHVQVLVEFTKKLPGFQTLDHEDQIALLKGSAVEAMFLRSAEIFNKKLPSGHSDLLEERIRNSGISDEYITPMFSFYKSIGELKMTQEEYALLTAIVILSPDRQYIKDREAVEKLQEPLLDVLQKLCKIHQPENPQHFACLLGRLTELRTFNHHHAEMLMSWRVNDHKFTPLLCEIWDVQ

The first experiment has as its target Bile acid receptor (Homo sapiens) (UniProt Q96RI1). The experiment can be described thus: ATG_IR1_CIS: Attagene CIS-FACTORIAL HepG2 Assay for human Nuclear Receptor Subfamily 1 Group H Member 4 (NR1H4), IR1 submotif (AID 2282946). As to conditions: IR1 reporter transcription, actives raise or lower the signal. The method in brief:
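HepG2 cells transiently transfected with multiple cis-promoter-driven reporter units to measure endogenous transcription factor activity; 24 h exposure. Reporter mRNA read by RT-PCR, FAM labelling, HpaI digestion and capillary electrophoresis. Bidirectional fit versus DMSO.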
As for `Cc1cc(C)c(C)cc1C`, the compound was classed as inactive.
In the case of `CCC(Cc1ccccc1)(C(=O)c1ccc(N2CCOCC2)cc1)N(C)C` (stereo unspecified), the call was inactive.
Consider `Cc1cc(C)c(C)c(C)c1`, for which the outcome was inactive.
The same measure, in the same setting: as for `CCCOCCOCCOCCO`, the entry is “inactive”.
Take `C=CCCCCCCCCC(=O)OCCCC`: the result was inactive.

Test system in another experiment: not listed separately
The experiment can be described thus: ATG_GRE_CIS: Attagene CIS-FACTORIAL HepG2 Assay for human Glucocorticoid Response Elements (GRE) (AID 2282947). As to conditions: HepG2 GRE cis-reporter, Attagene multiplex mRNA; actives raise or lower the signal. The method in brief: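 Endogenous transcription factor activity is read through cis-element reporter constructs transiently transfected into HepG2 cells. After 24 h treatment, labelled RT-PCR products are resolved by capillary electrophoresis; DMSO sets baseline for bidirectional curve fitting.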
As for `[Cl][Nd]([Cl])[Cl]`, the compound was classed as inactive.
With `O=C(Nc1ccccc1)c1ccccc1O`, the result was inactive.
The same measure, in the same setting: the value for `CC(C)c1ccc(C#N)cc1` was “inactive”; that for `[Cl][Bi]([Cl])([c]1ccccc1)([c]1ccccc1)[c]1ccccc1` was “inactive”.
Same read-out and setting: the value for `O=c1c2ccccc2nnn1CCl` was “inactive”; that for `CN(C)c1ccc(N=Nc2ccccc2C(=O)O)cc1` was “inactive”.
Still for that read-out and setting: as for `S=C(NC1CCCCC1)NC1CCCCC1`, the entry is “inactive”; as for `COc1cc(NC(=O)CC(C)=O)c(OC)cc1Cl`, “inactive”; as for `C=C[Si](OC(C)=O)(OC(C)=O)OC(C)=O`, “inactive”.
As to `CC(C)CC(O)Cc1ccccc1` (stereo unspecified), the compound was classed as inactive.
Consider `C=C(C)C(=O)OCCOc1ccccc1`, for which the compound was called inactive.
